IP6K1 inhibitor = IP6K1 kinase inhibition. Q92551. IP6K1 kinase, ADP-Glo luminescence, 2 h; active compounds read low. activity change, % (series mostly up to about 58 µM). 0.81% of 140,000 active. AID 1645851; in the data active = activity change below about -25%; note: % is set by controls: 0 for no effect and ±100 for the full control effect
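ADP-Glo luminescence measures ADP made by human IP6K1 during a 2 h RT reaction with ATP/IP6 (mix at 1.3 mM/130 uM); top library doses 57.5 and 19.1 uM final.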
KDM5B inhibitor = blocks human KDM5B histone demethylase activity. AID 1347165. KDM5B demethylase, FDH-coupled NADH fluorescence (FDH is formaldehyde dehydrogenase). Q9UGL1. Potency, µM (series often up to 57.7 µM), usual class: inhibitors. 2.6% of 220,000 active; active = well fitted inhibition curve with a large enough effect; inconclusive = small, poorly fitted or top-dose-only effect; inactive = no such curve, though single readings can be large or run the other way; note: potency is the fitted concentration of half-maximal effect; 0% is about no effect; nearly all actives have a fitted effect of over 70% in size
Target sequence (Q9UGL1 whole entry, looked up): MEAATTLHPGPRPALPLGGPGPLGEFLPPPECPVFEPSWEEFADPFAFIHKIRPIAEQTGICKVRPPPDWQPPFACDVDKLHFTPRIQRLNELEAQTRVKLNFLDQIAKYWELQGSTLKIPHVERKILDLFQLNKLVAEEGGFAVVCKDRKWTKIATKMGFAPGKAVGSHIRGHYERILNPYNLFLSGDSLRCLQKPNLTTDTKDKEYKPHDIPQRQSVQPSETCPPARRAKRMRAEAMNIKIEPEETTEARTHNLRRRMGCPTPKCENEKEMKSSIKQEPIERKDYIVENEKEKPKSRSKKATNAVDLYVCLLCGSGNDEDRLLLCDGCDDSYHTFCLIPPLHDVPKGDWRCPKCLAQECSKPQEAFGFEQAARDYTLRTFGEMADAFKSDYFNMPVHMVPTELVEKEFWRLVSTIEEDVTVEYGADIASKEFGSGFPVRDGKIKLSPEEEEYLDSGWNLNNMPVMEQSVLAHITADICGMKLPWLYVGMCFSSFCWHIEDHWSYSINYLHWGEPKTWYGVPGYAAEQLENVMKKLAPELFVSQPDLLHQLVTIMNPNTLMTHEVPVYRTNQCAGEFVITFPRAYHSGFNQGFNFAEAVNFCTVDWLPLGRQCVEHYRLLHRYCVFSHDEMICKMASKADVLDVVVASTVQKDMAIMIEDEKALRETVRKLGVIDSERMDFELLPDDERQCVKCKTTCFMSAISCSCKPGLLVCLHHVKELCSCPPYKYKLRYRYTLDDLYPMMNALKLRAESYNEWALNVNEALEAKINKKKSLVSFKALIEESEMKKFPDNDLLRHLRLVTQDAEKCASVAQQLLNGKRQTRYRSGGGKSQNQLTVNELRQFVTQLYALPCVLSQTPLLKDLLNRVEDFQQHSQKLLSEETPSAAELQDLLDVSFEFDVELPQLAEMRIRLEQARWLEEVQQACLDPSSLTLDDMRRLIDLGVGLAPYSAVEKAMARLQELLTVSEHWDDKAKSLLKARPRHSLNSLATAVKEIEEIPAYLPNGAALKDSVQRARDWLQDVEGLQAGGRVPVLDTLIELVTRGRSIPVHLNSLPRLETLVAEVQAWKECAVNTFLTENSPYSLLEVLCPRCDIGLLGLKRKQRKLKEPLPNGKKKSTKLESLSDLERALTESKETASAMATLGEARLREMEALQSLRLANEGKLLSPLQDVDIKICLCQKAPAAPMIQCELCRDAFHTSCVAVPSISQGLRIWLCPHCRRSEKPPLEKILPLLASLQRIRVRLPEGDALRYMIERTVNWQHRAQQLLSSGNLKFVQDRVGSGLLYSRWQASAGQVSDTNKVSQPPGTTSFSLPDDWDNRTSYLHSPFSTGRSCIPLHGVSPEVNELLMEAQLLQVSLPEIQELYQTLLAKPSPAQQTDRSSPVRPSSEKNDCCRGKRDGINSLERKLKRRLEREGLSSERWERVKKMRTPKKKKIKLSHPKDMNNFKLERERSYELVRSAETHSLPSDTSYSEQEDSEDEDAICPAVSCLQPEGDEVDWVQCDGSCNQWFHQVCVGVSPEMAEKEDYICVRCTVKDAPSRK
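Coupled FDH/NAD⁺ fluorescence readout. KDM5BΔAP 200 nM final; compound titration, 10 min RT preincubation; substrate mix 12.5 µM H3K4me3, 25 µM 2-OG, 50 µM Fe(II), 100 µM ascorbate, 0.25 mM NAD⁺, 0.25 U/mL FDH; ΔRFU over 30 min.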
The depositor's hits bear a star; i = inactive; ? = inconclusive; . = not tested or not shown. Sampled rows, rich in hits. Any-hit rate of the full collection: about 2.8%.

SMILES	IP6K1 inhibitor	KDM5B inhibitor
Cc1c(-c2ccc(F)cc2)[nH]c2ccc(CNC(=O)CN3CCOC3=O)cc12	1	28µM*
O=C(CCCc1ccccc1)NC1CCN(c2cc(-c3ccccc3)[nH]n2)CC1	32	i
CC(NC(=O)c1cccc(C#N)c1)C(=O)N1CCN(c2ccccn2)CC1 (stereo not drawn)	1	25µM*
CN(C)C(=O)c1ccc(-c2cc(NC3CCCC3)nc3[nH]ccc23)o1	1	?
O=C(Nc1ccccc1NC(=O)c1ccncc1)c1ccncc1	.	i
CCNC(=O)c1cccnc1OC1CCN(C(=O)CC)C1 (stereo not drawn)	23	i
O=C(COC(=O)CC1CC2CCC1C2)Nc1ccc([N+](=O)[O-])cc1C(F)(F)F (stereo not drawn)	.	i
COc1ccc(-c2nc3c(c(=O)[nH]2)CCN(C(=O)Nc2cc(F)cc(F)c2)C3)cc1	0	18µM*
CCC(C)NC(=O)c1ccc(N(C)C)cc1 (stereo not drawn)	.	i
COc1ccccc1C(=O)NCc1nnc2cc(-c3nc(C4CC4)no3)ccn12	7	28µM*
O=C(NCCc1ccccc1)c1nc2sccn2c1-c1cccc(C(F)(F)F)c1	-4	.
CN(CC1CCOCC1)S(=O)(=O)Cc1ccccc1	20	i
COc1ccc2cnn(CC(=O)Nc3ccccc3F)c(=O)c2c1OC	.	i
COc1ccc(-c2nn(-c3ccccc3)cc2CN(C)CCn2ccnc2C)c(F)c1	.	i
CCS(=O)(=O)N1CCCC(c2nc(C(C)C)no2)CCNC(=O)CC1 (stereo not drawn)	25	i
Cc1c(-c2ccccc2F)[nH]c2ccc(CNC(=O)CCc3cc(=O)[nH]o3)cc12	-4	?
Cc1ccc(CNC(=O)c2ccc(-c3ccc(N4CCCCC4)nc3)cc2)o1	-3	20µM*
Cc1cc(-c2nc3ccncc3[nH]2)c(C)[nH]1	-4	32µM*
COCC(=O)NC1CCN(c2nc3ncccc3o2)CC1	-11	32µM*
O=C1NCCCCCCN(C(=O)c2cc3ccccc3[nH]2)[C@H]2CCC[C@@H]12	-5	i
O=C(Cc1cccc(F)c1)NCC1COc2ncncc2C(=O)N1Cc1ccccc1 (stereo not drawn)	0	28µM*
c1ccc(CC2CCN(Cc3nnc4cc(-c5nc(-c6ccccc6)no5)ccn34)CC2)cc1	40	i
COc1cc2c(cc1NC(C)=O)C(c1ccc(Oc3ccccc3)nc1)CC(=O)N2 (stereo not drawn)	3	i
Cc1ccc(-c2ccc3nnc(CNC(=O)C4CC4)n3n2)cc1	-2	14µM*
O=C(NCc1cccc(C(F)(F)F)c1)C1CN(C2CCCC2)C(=O)N1 (stereo not drawn)	-13	.
SMILES	IP6K1 inhibitor	KDM5B inhibitor
COc1ccc2c(C)c(-c3nc(C4CCOC4)no3)oc2c1 (stereo not drawn)	-3	32µM*
COc1ccc(OC2CCN(C(C)=O)CC2)c(C(=O)N(C)CC2CCCCO2)c1 (stereo not drawn)	0	i
CCc1noc(-c2ccn3c(CNC(=O)C4CCC4)nnc3c2)n1	8	i
COCC(=O)NC1CCC12CCN(C(=O)Nc1ccccc1F)CC2 (stereo not drawn)	-7	i
O=C(NCC(c1cccnc1)N1CCc2ccccc2C1)c1ccc(F)c(F)c1 (stereo not drawn)	-4	i
COc1ccc(-c2cc3nc4c(c(=O)n3[nH]2)CN(S(=O)(=O)c2cccs2)CC4)cc1	0	?
O=C1NCCCCCCN(C(=O)C2CCCC2)[C@H]2C[C@H](C(=O)N3CCN(c4ccccn4)CC3)C[C@@H]12	9	?
Cc1noc(C)c1CNC(=O)CC(C)(C)C	8	i
COc1ccc(-c2cc3c(nc2-c2ccccc2)nc(C(=O)NCCN(C)C)n3C)cn1	3	i
CCc1noc(-c2ccn3c(CNC(=O)c4cc(F)cc(F)c4)nnc3c2)n1	6	25µM*
O=C(NCc1ccc(N2CCOCC2)cc1)c1cc2cn(C3CC3)cc2s1	4	?
C=CCNC(=S)Nc1ccc(Br)cc1	.	i
O=Cc1cccc(-c2ccc(C(=O)O)cn2)c1	-16	i
CN(C)CCOCC1(C)COc2ccc(C(=O)Nc3ccc4[nH]ccc4c3)cc2N1 (stereo not drawn)	12	i
COCCNC(=O)c1ccc2c(c1)N(C)C(CC(=O)NCc1ccoc1)CO2 (stereo not drawn)	-5	28µM*
COc1ccc(CC(=O)N2CCC(Cc3nc(-c4ccccc4)no3)CC2)cc1Cl	-16	i
O=C(N1CCC(Cc2nc(C3CC3)n[nH]2)CC1)C1(c2ccccc2)CC1	2	18µM*
COc1ccccc1-c1cc2c(nc1-c1ccccc1)nc(C(=O)NCCN(C)C)n2C	6	32µM*
CCCOc1c(Cl)cc(C(=O)NC(C)(C)C)cc1OCC	.	i
C[S+](=O)([O-])c1ccc(-c2cc(C(=O)NCCc3ccc(Cl)cc3)nn3cccc23)cc1	6	i

From PubChem BioAssay
